From PubChem BioAssay
Hits are enriched below; roughly 3.3% of the tested compounds scored in any of these assays.
Anthrax LF inh2 – inhibitors of Bacillus anthracis lethal factor protease. inhibition, % at 10 µM. multiplex microsphere protease cleavage assay, LF. P15917. 360,000 tested, 0.12% active; note: plate controls were buffer without enzyme for full effect and enzyme alone for no effect
PriA SSB inh – K. pneumoniae PriA-SSBct interaction inhibition; AlphaScreen SSBct-PriA binding, biotinylated peptide; inhibition, % at 33 µM; 430,000 tested, 0.6% active; AID 1272365; in the data active = inhibition mostly above about 37%, no sharp cut-off; inactive = mostly below about 20%;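 note: plate controls were negative control peptide for no effect and reference peptide for full effect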
BoNT-A LC inh2 – blocks Botulinum neurotoxin A light chain protease; multiplex microsphere protease substrate cleavage, flow cytometry; 360,000 tested, 0.17% active; AID 588499; inhibition, % at 10 µM; note: plate controls were buffer without enzyme for full effect and enzyme alone for no effect
BoNT-F LC inh – BoNT F light chain protease inhibition | Multiplex microsphere protease cleavage assay, flow cytometry | inhibition, % at 10 µM | 360,000 tested, 0.22% active | AID 588497; in the data active = inhibition above about 35%, passing the limit was not always enough; inconclusive = no clear call, values can overlap the other calls; note: plate controls were buffer without enzyme for full effect and enzyme alone for no effect
MazF activator – activators of E. coli MazEF toxin-antitoxin RNase | AID 504720 | 350,000 tested, 0.32% active | activation, % at 20 µM | FAM/BHQ RNA-DNA oligo cleavage fluorescence, 5 h; in the data active = activation above about 50%
Target sequence (P0AE70 whole entry, looked up): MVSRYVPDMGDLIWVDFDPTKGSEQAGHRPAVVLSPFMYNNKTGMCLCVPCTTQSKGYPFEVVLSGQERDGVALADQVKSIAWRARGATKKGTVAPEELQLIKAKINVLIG
Bead autofluor – flagged as autofluorescent in microsphere protease counterscreen; compound autofluorescence counterscreen, microsphere flow cytometry; hits give high values; fluorescence intensity (test concentration not listed); 360,000 tested, 3.1% active; AID 624483; in the data active = fluorescence intensity above about 16000; inconclusive = no clear call, values can overlap the other calls
Active calls of the source: *; ? = inconclusive; · = not tested or not shown; ! = repeats disagree. Cut-off read from the data, not from the text of the source, unless noted: active = inhibition above about 30%; inconclusive = no clear call, values can overlap the other calls; inactive = below that.

SMILES	Anthrax LF inh2	PriA SSB inh	BoNT-A LC inh2	BoNT-F LC inh	MazF activator	Bead autofluor
Cn1c(=O)c2c(ncn2CC(=O)OCC(=O)NCCc2ccccc2)n(C)c1=O	2.6	-3.4	0.3	17.2	0.3	5781
Cc1c(C(=O)NC(C)CN2CCCCC2)oc2ccccc12 (configuration not stated)	4.9	3.1	0.7	-3.8	6.5	17372*
CCC(=O)Nc1cc(C)nn1-c1nc2c(cnn2-c2ccc(F)cc2)c(=O)[nH]1	·	-4.0	·	·	·	·
Cc1cc2nc(-c3ccc(F)cc3)c(Cc3ccccc3)n2c(C)c1Br	3.2	·	1.6	3.5	·	5770
CCN(Cc1cnc2ccccn12)C(=O)Nc1ccc(C)c(C)c1	·	5.0	·	·	·	·
COc1ccc(OC)c(NC(=O)CCn2c(=S)[nH]c3ccccc3c2=O)c1	-2.5	1.0	-0.1	-5.1	-11.2	5320
COc1ccc(C(=O)N(CC2CCCO2)C(C(=O)NC2CCCC2)c2ccc(Cl)cc2)cc1OC (configuration not stated)	2.1	-16.8	3.3	6.7	-3.9	21196*
O=C(O)c1cccc(NS(=O)(=O)/C=C/c2ccccc2)c1	-6.4	-17.5	1.7	-0.5	6.5	19766*
Cc1ccccc1C1C(C#N)=C2N=C(N)c3c(sc4c3CCCCC4)N2C2=C1C(=O)CC(C)(C)C2 (configuration not stated)	-4.1	11.2	3.2	-9.4	165.4*	6644
COCCNC(=O)N1CCC(c2cccs2)CC1	·	3.0	·	·	·	·
COc1ccc(-c2cc3nc4n(c(=O)c3s2)CCC4)cc1	0.4	-7.5	?	1.0	6.3	23433*
C=C(C)CSC1=C(C#N)C(c2ccccc2Cl)CC(=O)N1 (configuration not stated)	2.5	-5.3	0.4	1.1	-2.8	23035*
CC1(C(=O)NC(=S)N(CCC#N)c2ccccc2)CC1(Cl)Cl (configuration not stated)	-6.6	-5.2	2.9	4.1	8.2	21445*
CCOC(=O)c1sc(=S)n(-c2ccc(F)c(F)c2)c1N	0.3	-16.0	-4.9	-4.4	-1.4	21634*
CC(COc1cccc2ccccc12)CN1CCN(C)CC1 (configuration not stated)	-2.0	1.7	-1.5	-5.5	2.3	24009*
O=C(Nc1ccc2oc(-c3ccccc3)nc2c1)c1ccc2c(c1)OCCO2	-1.0	-17.0	0.3	1.7	-23.6	22968*
COCCCNC(=O)C1c2ccccc2Oc2ccccc21	8.7	-9.8	0.2	41.5*	4.3	3595
Cc1cc(NC(=O)c2c([N+](=O)[O-])c(C)nn2C)no1	2.5	-1.9	-0.6	-19.3	-0.4	4859
CCCCNC(=S)NNC(=O)C12CC3CC(CC(C3)C1)C2	-2.8	4.0	-0.4	-7.2	1.2	2326
CCN(CC)c1ccc(C=NNC(=O)CN2CCCc3ccccc32)cc1	·	49.7*	·	·	·	·
C#CCOCCOCCOCCNc1nc(N2CCN(C(=O)C(Cc3cc4ccccc4[nH]3)n3cc(C(N)Cc4ccc(O)cc4)nn3)CC2)nc(N2CCN(C(=O)C(Cc3cc4ccccc4[nH]3)n3cc(C(N)Cc4ccc(O)cc4)nn3)CC2)n1 (configuration not stated)	·	39.4*	·	·	-85.2	·
CCCCn1c(O)c(C(CC)=Nc2ccc3c(c2)CCC3)c(=O)[nH]c1=O	-12.0	-5.4	7.8	8.7	-6.8	16607*
COc1cccc(C=NNC(=O)C(=O)N2CCCCCC2)c1OC	·	-5.3	·	·	·	·
CCNc1nnc(-c2ccncc2)s1	-3.1	-5.4	-1.9	-47.2	-1.2	4238
O=C(CSc1nnc(CNC(=O)c2ccccc2C(F)(F)F)n1-c1ccc(Br)cc1)c1ccccc1	·	-31.0	·	·	·	·
SMILES	Anthrax LF inh2	PriA SSB inh	BoNT-A LC inh2	BoNT-F LC inh	MazF activator	Bead autofluor
Cc1ccc(CNC(=O)C(C)OC(=O)c2ccco2)cc1 (configuration not stated)	0.0	1.2	?	3.5	6.0	22466*
COc1cnc(-c2ccccn2)nc1OC	·	112.0*	·	·	·	·
CCn1c(=O)n(CC)c2cc(S(=O)(=O)N3CCCCC3)c(C)cc21	-5.6	-3.1	0.0	-3.5	5.0	10905
Cc1ccc(-n2ccnc2N2CCN(C(=O)c3c(F)cccc3F)CC2)cc1	·	78.1*	·	·	·	·
Cc1nn(C)c(C)c1S(=O)(=O)N1CCC(c2ccsc2)CC1	·	-12.0	·	·	·	·
COc1ccccc1-c1ccc(N2CCCC(C(=O)NCc3ccco3)C2)nn1 (configuration not stated)	·	-19.0	·	·	·	·
Cc1nc(CC(=O)c2ccc(O)c(C)c2O)cs1	-6.1	-0.3	1.0	0.6	0.5	4288
COc1ccc2ccccc2c1C1C=C(c2ccccc2)NC(=S)N1 (configuration not stated)	·	36.0*	·	·	·	·
COc1ccccc1/C=c1\sc2n(c1=O)C1c3ccccc3OC(C)(N=2)C1C(C)=O (configuration not stated)	·	4.0	·	·	·	·
CCCN1CCCc2cc(CCNC(=O)c3cccc(C)c3)ccc21	·	59.0*	·	·	·	·
OC(COc1cccc(Oc2ccccc2)c1)CN1CCN(c2ccc(F)cc2)CC1 (configuration not stated)	·	0.0	·	·	·	·
COc1ccc(-c2nc(C#N)c(N3CCCCC3)o2)cc1	7.6	49.7*	0.7	0.6	0.2	3499
CCCn1nnnc1NC(=O)c1cc(Cl)ccc1Cl	-3.2	11.6	-0.9	6.2	0.5	9391
COCCCNC(=O)c1cc(C)nc2ccc(F)cc12	-4.7	-14.2	0.6	2.5	-3.2	21925*
COC(=O)c1ccc(NC(=O)CCc2c(C)nc3ncnn3c2C)cc1	0.1	-11.4	-1.1	-3.4	-9.3	22498*
Cc1ccc(Cc2c(-c3cccc(Cl)c3)nc3cc(C)c(Br)c(C)n23)cc1	2.4	·	-0.1	-8.9	·	5438
CCOC(=O)c1c(NC(=O)Nc2cccc(Cl)c2)sc(C)c1C	-5.3	-8.1	-2.3	-4.2	8.1	23460*
CCOC(=O)c1oc2ccccc2c1CN1CCOCC1	-20.2	4.7	2.1	1.8	-0.8	21460*
Cn1c(SCc2cccc3ccccc23)nnc1-c1ccco1	1.2	9.7	0.2	-3.9	0.2	2599
O=C(c1ccco1)N1CCNCC1	·	5.0	·	·	·	·
O=c1nc(/C=C/c2cc([N+](=O)[O-])ccc2Cl)cc(C(F)(F)F)[nH]1	0.1	-5.3	2.9	2.9	0.5	22027*
COc1ccc(C[C@](C)(O)CNC(=O)COc2ccccc2OC)cc1	·	-7.0	·	·	·	·
O=C(COc1ccc(Cl)cc1Cl)NC(=O)N1CCOCC1	0.5	-7.4	-1.6	-1.3	4.5	16969*
COc1cccc(-c2cc(C(=O)N3CCCc4ccccc43)no2)c1	-22.7	-48.7	24.6	31.3	-3.5	12935
O=S(=O)(c1ccc(Cl)s1)N1CCN(c2ccc(-c3noc(C(F)(F)F)n3)cn2)CC1	·	2.0	·	·	·	·
SMILES	Anthrax LF inh2	PriA SSB inh	BoNT-A LC inh2	BoNT-F LC inh	MazF activator	Bead autofluor
O=C(NCCNc1ccc(Nc2ccccn2)nn1)[C@@H]1CCCO1	·	52.0*	·	·	·	·
O=C(CNCc1ccccn1)N1CCc2ccccc2C1	-2.8	78.3*	-2.9	9.1	-5.5	4152
Cc1cccc(CC(=O)Nc2cc(C)nn2-c2nc(C)cc(=O)[nH]2)c1	·	51.0*	·	·	·	·
CC1CCN(c2cc(N3CCOCC3)c(F)cc2[N+](=O)[O-])CC1	-4.8	58.3*	0.4	?	10.1	4193
O=C(c1ccccn1)N1CCN(c2ccc(-c3ccccn3)nn2)CC1	·	157.0*	·	·	·	·
COc1ccc(N/C(C)=C/C(=S)Nc2ccccc2)cc1	-0.2	42.8*	5.1	-5.3	2.9	2100
CCOc1ccc(NC(=O)C2CCN(c3ccc(-c4cccnc4)nn3)CC2)cc1	·	-15.0	·	·	·	·
